In PubChem BioAssay AID686978 (National Center for Advancing Translational Sciences (NCATS), 2013):
Screen size: about 420,000 compounds; about 64,000 (15%) were called active. Not shown: some 27% with an inconclusive outcome. These entries were drawn from the full list. A number with no mark means an inactive call. Calls follow the shape of the dose curve; as a rule, active = well fitted inhibition curve with a large enough effect; inconclusive = small, poorly fitted or top-dose-only effect; inactive = flat fitted curve, though single readings scatter.

Assay: qHTS for Inhibitors of human tyrosyl-DNA phosphodiesterase 1 (TDP1): qHTS in cells in absence of CPT; also: nearly all actives have a fitted effect of over 55% in size
Details: DT40 Tdp1-/- hTDP1 cells, no CPT, ATP luminescence, 48 h; activity change, negative = growth inhibition: at 46.2 µM (top of the series)
In short: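 Growth kinetics read by CellTiter-Glo luminescence after ≥48 hr at 37 °C. Cells: DT40 Tdp1-/- stably carrying human TDP1, 400 per well, compound exposure in the absence of CPT (DMSO vehicle).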
% is scaled to controls: 0 for no effect and ±100 for the full control effect; potency is read from the fitted curve at half-maximal effect.

Row | Compound | activity change, negative = growth inhibition | Potency
1 | CCOC(=O)c1sc(NC(=O)CSc2n[nH]c(CC)n2)nc1C | -26.7% | 
2 | CCC1CCCCN1C(=S)NC(=O)c1ccco1 (stereo unspecified) | -15.4% | 
3 | CCc1cc(-c2nnn(CCC3COCCO3)c2CC)ccc1-c1cn(Cc2ccc3ccccc3c2)nn1 (stereo unspecified) |  | 5.8 µM (active)
4 | O=C(O)c1ccc(-n2cccc2)cc1O | 7.21% | 
5 | COc1cccc(/C=N/Nc2cc(C)nc(-c3ccccc3O)n2)c1O |  | 8.2 µM (active)
6 | O=C(NC1CC1)C1=C[C@H](c2coc3ccccc3c2=O)C[C@H](OCCCCO)O1 | -1.23% | 
7 | Cc1cc(NC(=O)CCS(=O)(=O)c2ccc(F)cc2)no1 | -10% | 
8 | CCc1ccc(NC(=O)CN2C(=O)CCSc3ccc(S(=O)(=O)N4CCCC4)cc32)cc1 | -15.4% | 
9 | O=S(=O)(Nc1cccc(Oc2ccc(Cl)cc2)n1)c1ccc(F)cc1 | 1.53% | 
10 | COc1ccccc1CC(=O)Nc1ccc([N+](=O)[O-])cc1OC | -0.609% | 
11 | O=C(Oc1ccc(-c2nc(-c3ccccn3)no2)cc1)c1ccccc1 |  | 9.2 µM (active)
12 | CCOC(=O)N1CCN(C(=O)COc2ccc(Br)cc2)CC1 | -25.8% | 
13 | Cc1cccc(C)c1NC(=O)c1ccc(CN2CCc3ccccc3C2)cc1 |  | 20.6 µM (active)
14 | Cc1ccccc1NC(=O)c1ccccc1NS(=O)(=O)c1cccc2cccnc12 | 3.69% | 
15 | COc1cc(=O)n2c(c1C(=O)NC(C)c1ccco1)CCN(Cc1cc(C)cc(C)c1)CC2 (stereo unspecified) | -11.3% | 
16 | Cn1cc(C(=O)c2ccc(Cl)cc2Cl)cc1C(=O)NN | -21.6% | 
17 | CC1(C(=O)NS(=O)(=O)c2ccccc2)CCN1C(=O)C1CCCCC1 (stereo unspecified) | -13.8% | 
18 | O=C(O)CC(c1ccccc1F)N1Cc2ccccc2C1=O (stereo unspecified) | 2.01% | 
19 | Cc1cc([N+](=O)[O-])ccc1NC(=O)C1CCCO1 (stereo unspecified) | -7.79% | 
20 | COc1ccc(NC(=O)CNc2cc(S(=O)(=O)N3CCOCC3)ccc2N2CCOCC2)c(OC)c1 | 2.99% | 
21 | CC(=O)c1ccc(NC(=O)Cn2c(=O)oc3ccccc32)cc1 | -10.3% | 
22 | COc1cccc(N2CCN(C(=O)C3CCCN(S(=O)(=O)c4cnc[nH]4)C3)CC2)c1 (stereo unspecified) | -25% | 
23 | Oc1c(C(c2ccco2)N2CCC3(CC2)OCCO3)sc2ncnn12 (stereo unspecified) | -4.83% | 
24 | COc1ccc(COC(=O)c2n[nH]c3ccccc23)cc1F | -1.31% | 
25 | CC1CCCCC1NC(=O)CSc1nnc(-c2ccncc2)n1CCCN(C)C (stereo unspecified) | -2.07% | 
26 | CNC(=S)NNC(=O)c1cccn(Cc2ccccc2)c1=O | 18.9% | 

Row | Compound | activity change, negative = growth inhibition | Potency
27 | O=C(CSc1nnc(CNC(=O)c2ccccc2)n1-c1ccc(F)cc1)Nc1ccccc1F | -10.5% | 
28 | COc1ccccc1C(=O)NC(CCSC)C(=O)NNC(=O)c1csc(N2CCOCC2)n1 (stereo unspecified) | -22% | 
29 | O=C(CSc1n[nH]c(-c2cccs2)n1)N1CCCCC1 | 1.91% | 
30 | Cn1c(SCC(=O)Nc2ccc(N3CCOCC3)cc2)nnc1C(F)(F)F | -0.0099% | 
31 | O=C(COC(=O)CNS(=O)(=O)c1ccccc1)NC12CC3CC(CC(C3)C1)C2 | -26.4% | 
32 | CCCCCCCCc1c(O)nc(-n2[nH]c(C)c(CCO)c2=O)[nH]c1=O | -8.48% | 
33 | CCOc1ccc(C2C(C#N)=C(N)N(N(C)C)C3=C2C(=O)CCC3)cc1 (stereo unspecified) | 5.03% | 
34 | COCCCNC(=O)/C=C/c1ccc(OCc2c(F)cccc2Cl)cc1 | 2.03% | 
35 | Cc1c(C(=O)N(Cc2ccccc2)Cc2cccnc2)cnn1-c1ccc(F)cc1 | -12.2% | 
36 | O=C(NCCc1ccccc1)c1ccc(OCCOc2ccccc2)cc1 | 2.77% | 
37 | CSc1nc2ccccc2cc1/C=C(\C#N)c1ccc(Cl)cc1Cl | -23.3% | 
38 | CC(=O)c1ccc(NC(=O)CSc2c(C(C)C)cnc3c2c(=O)n(C)c(=O)n3C)cc1 |  | 14.6 µM (active)
39 | C=CCOc1ccc(/C=C/C(=O)OCC(=O)NCC2CCCO2)cc1 (stereo unspecified) | 2.03% | 
40 | Cc1ccc2nc(/C(C#N)=C/c3ccc(-c4ccc(C(=O)OC(C)C)cc4)o3)[nH]c2c1 |  | 5.17 µM (active)
41 | CC(NC(=O)CN1CCN(Cc2ccc(Cl)cc2)C1=O)c1ccc2c(c1)OCCO2 (stereo unspecified) | -27.4% | 
42 | CC(=O)Nc1ccc(NC(=O)COc2ncnc3ccccc23)cc1 | -12.7% | 
43 | O=C(O)CCCC(=O)Nc1ccccc1-n1ccnc1 | 1.45% | 
44 | COc1ccc(NC(=O)C2=CC(c3ccc(OC)c(OC)c3)=NS(=O)(=O)N2C)cc1 |  | 23.1 µM (active)
45 | Cc1nc2nc(SCC(=O)c3ccccc3)[nH]c2cc1Br | -19.9% | 
46 | O=C(NC1=CC(=O)c2ccccc2C1=O)c1ccccc1 |  | 1.16 µM (active)
47 | COc1ccc(S(=O)(=O)NCC(=O)NC2CC2)cc1OC | 25.6% | 
48 | CCc1ccccc1NC(=O)/C(=C/c1ccccc1)c1ccccc1 |  | 23.1 µM (active)
49 | COC(=O)c1ccc(/C=N\n2c(C)nnc2C)cc1 |  | inactive
50 | CCCCN(CC)CCCNC(=O)c1ccc(CSc2nc3ccncc3[nH]2)cc1 | -13.3% | 
51 | CCCCOc1ccc(CN2C(=O)C(=O)c3cc(Br)cc(C)c32)cc1OC |  | 1.16 µM (active)
